Sampled rows, rich in hits. Any-hit rate of the full collection: about 1.8%.
EP2 mod: EP2 receptor (human) modulation; P43116; induction, % at 25 µM; AID 940; hit rate 0.83% among 260,000; EP2-expressing cells, cAMP HTRF FRET, PGE2 co-stimulation;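 active means compounds whose cAMP rise, as percent of the full-agonist control response, exceeds 60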;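 further: rat C6 glioma line stably carrying human EP2 under a CMV promoter; the protocol text gives 20 µM as final concentration; 100% = response of wells given 1 µM PGE2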
PERK inhibitor: blocks human PERK kinase; Q9NZJ5; CHO PERK-DD fusion, SEAP luminescence translation reporter; inhibition, % at 5.6 µM; hit rate 0.17% among 220,000;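 active means inhibition above the mean inhibition of all tested compounds plus 3 SD, set separately per screening campaign, cut at about 2.9% in these data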;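 further: PERK kinase domain activated by AP20187 dimerizer at 100 nM; 0% = DMSO with dimerizer and 100% = rapamycin at 8.4 µM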
EP2 antag: blocks the human prostaglandin E2 receptor EP2 | inhibition, % at 25 µM | hit rate 0.52% among 260,000 | P43116 | AID 1422 | C6 glioma cells expressing human EP2, cAMP TR-FRET; cells stimulated with saturating PGE2;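 active means percent inhibition above 40 after rounding to a whole number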;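 further: rat C6 glioma host cells with rolipram phosphodiesterase inhibitor present; the protocol text gives 20 µM as final concentration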
eIF4E-4G inh: blocks eIF4E binding to eIF4G. P63073+Q04637. TR-FRET eIF4E-eIF4GI(517-606) binding, 2 h. inhibition, % at 21.7 µM. hit rate 0.37% among 220,000. AID 782;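 active means inhibition above about 30%, limit read from the data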;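 further: 0% = full FRET control wells and 100% = background wells lacking eIF4GI fragment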
Active calls of the source: *; ! = not active in a repeat.

How did Cc1c(NC(=O)Nc2c(Cl)cccc2Cl)c(=O)n(-c2ccccc2)n1C do in these assays?
EP2 mod: 11.1; PERK inhibitor: -0.9; EP2 antag: 47.9*!; eIF4E-4G inh: -2.6

Results for CC1=C(CC(=O)c2ccc(Cl)cc2)C(=O)c2ccccc2C1=O ?
EP2 mod: 60.3; PERK inhibitor: 2.9*; EP2 antag: 5.7; eIF4E-4G inh: -0.4

Results for NC(=S)Nc1cccc(-c2n[nH]c(=S)o2)c1 ?
EP2 mod: -0.5; PERK inhibitor: 0.2; EP2 antag: 26.2; eIF4E-4G inh: -2.5

Results for CCSc1nc2c(c(=O)n1Cc1ccccc1)SC(C)C2 (centres undefined) ?
EP2 mod: 61.7*; PERK inhibitor: -1.4; EP2 antag: 9.1; eIF4E-4G inh: 4.5

What do the screens show for `COc1cc(NC(=O)[C@H]2C[C@@H](c3cccs3)NS(=O)(=O)N2C)cc(OC)c1OC`?
EP2 mod: -26.0

What do the screens show for `CCC(C)Oc1nc(C)cc(C)c1S(=O)(=O)c1ccccc1C` (centres undefined)?
EP2 mod: 64.1*; PERK inhibitor: 0.7; EP2 antag: 12.2; eIF4E-4G inh: 0.4

What do the screens show for `O=C(O)COc1ccc(/C=N/NC(=O)c2ccc(-c3csc(Nc4ccc(Cl)cc4)n3)cc2)cc1`?
EP2 mod: 18.8; PERK inhibitor: 0.8; EP2 antag: 6.9; eIF4E-4G inh: 71.9*

What do the screens show for `CCCCc1nc2sc3c(=O)n(N)cnc3c2c2c1CCC2`?
EP2 mod: -3.1; PERK inhibitor: 3.0*; EP2 antag: 8.7; eIF4E-4G inh: -7.0

What do the screens show for `C=CCNc1nc(Nc2ccc(OC)cc2)nc(OCC)n1`?
EP2 mod: 61.9*!; PERK inhibitor: -0.3; EP2 antag: 18.6; eIF4E-4G inh: -0.4

How did CC(C)NC(=O)C1CCCN1C(=O)Nc1ccccc1Cl (centres undefined) do in these assays?
EP2 mod: 18.9; EP2 antag: 6.6

How did CCOC(=O)C1=C(N)OC2=C(C(=O)CC(C)(C)C2)C1c1ccc(C)cc1 (centres undefined) do in these assays?
EP2 mod: 78.7*; EP2 antag: 15.2

How did CC(=O)Nc1ccc2c(c1)C(=Nc1ccc(C(=O)O)cc1)c1ccccc1-2 do in these assays?
EP2 mod: -7.1; EP2 antag: 58.5*

What do the screens show for `CCCc1nc(SCC(=O)c2ccccc2)c2c(=O)n(C)c(=O)n(C)c2n1`?
EP2 mod: 28.5; PERK inhibitor: 1.3; EP2 antag: 5.9; eIF4E-4G inh: -2.9

How did O=C(O)CSc1ncnc2c1sc1nc(-c3ccccc3)c3c(c12)CCC3 do in these assays?
EP2 mod: 70.4*; PERK inhibitor: 0.6; EP2 antag: 6.8; eIF4E-4G inh: 18.3

How did C=CCn1c(SCc2ccc(C(=O)O)cc2)nc2sc(C)c(C)c2c1=O do in these assays?
EP2 mod: 51.7; PERK inhibitor: 1.6; EP2 antag: 14.8; eIF4E-4G inh: 2.8

How did COc1ccc(Nc2cc(C)nc(N3CCOCC3)n2)cc1 do in these assays?
EP2 mod: 26.6; PERK inhibitor: 0.6; EP2 antag: 12.6; eIF4E-4G inh: 3.5

How did Cc1ccc(NN2C(=O)C=C(c3ccc(Cl)cc3)C2=O)cc1 do in these assays?
EP2 mod: -32.6; PERK inhibitor: -0.3; EP2 antag: 40.2*; eIF4E-4G inh: 3.5

Results for Cc1ccc(C)n1-c1ccc(N2CCOCC2)cc1 ?
EP2 mod: 0.3; PERK inhibitor: -1.1; EP2 antag: 11.6; eIF4E-4G inh: 3.9

What do the screens show for `CC(C)c1ccc(CN2CCC(C(=O)NCc3cccnc3)CC2)cc1`?
EP2 mod: 16.0; PERK inhibitor: -1.1; EP2 antag: 2.1; eIF4E-4G inh: 74.9*

Results for CCOc1cc(/C=N/NC(=O)c2ccc(-c3csc(Nc4ccc(C)cc4)n3)cc2)ccc1OCC(=O)O ?
EP2 mod: -17.0; PERK inhibitor: 1.6; EP2 antag: 9.7; eIF4E-4G inh: 31.1*

How did O=C(NC1CCCCC1)NC1CC2CCCC(C1)N2Cc1ccccc1 (centres undefined) do in these assays?
EP2 mod: -1.3; EP2 antag: 9.4

Source: PubChem BioAssay
